In PubChem BioAssay (NCI):
Compounds without any hit were thinned out: in the full panel of roughly 83,000, 20% have a hit.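 Plates (96-well) were seeded with cells, treated with compound at one concentration, and incubated for 48 hours before percent growth was determined.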 Calls of active or inactive are those of the source. The calls were made as follows: active = growth percent below 10; inactive = the rest.

test system: SK-MEL-2 melanoma; test: NCI-60 one-dose screen, 48 h (100 = growth as untreated, 0 = no growth, -100 = all killed); conditions: 10 µM unless noted

Row | SMILES | growth
1 | Oc1ccccc1/C=N/Nc1nc(N/N=C/c2ccccc2O)nc(N2CCOCC2)n1 | 72% (inactive)
2 | IP(CCCSc1n(Cc2ccc3ccccc3c2)c(-c2ccccc2)c(-c2ccccc2)[n+]1Cc1ccc2ccccc2c1)(c1ccccc1)(c1ccccc1)c1ccccc1 | 2.52% (active)
3 | Cn1cc(-c2nnc(N)nc2-c2cn(C)c3ccc(F)cc23)c2cc(F)ccc21 | 97% (inactive)
4 | N/C(=N\OC(=O)CSc1nc2ccccc2s1)c1ccc(Cl)cc1 | 101% (inactive)

test system: EKVX NSCLC; test: as above; conditions: 10 µM unless noted

Row | SMILES | growth
5 | NS(=O)(=O)c1ccc(Nc2nc(N/N=C/c3ccc(F)cc3)nc(Nc3ccccc3)n2)cc1 | 62.7% (inactive)
6 | COc1ccc(-c2cc(-c3ccc(Cl)cc3)nc3nc(N)nn23)cc1 | 99.3% (inactive)
7 | COc1ccc(Cn2cc3c(c2-c2cc(OC)c(OC)c(OC)c2)CCCc2cnoc2-3)cc1 | 40.2% (inactive)
8 | CN(c1ccc(F)cc1)S(=O)(=O)c1ccc(-c2cnc(C3CC3)o2)cc1 | 46.9% (inactive)
9 | COC[C@]12CC[C@@H](C)[C@H](C)[C@H]1C1=CC[C@@H]3[C@@]4(C)CCCNC(C)(C)[C@@H]4CC[C@@]3(C)[C@]1(C)CC2 | 57.8% (inactive)
10 | C=C(C)[C@@H]1CC[C@]2(C(=O)ON)CC[C@]3(C)[C@H](CC[C@@H]4[C@@]5(C)C/C(=C/c6ccc(Br)cc6)C(=O)C(C)(C)[C@@H]5CC[C@]43C)[C@@H]12 | 60.5% (inactive)
11 | CN(c1ccc(Br)cc1)S(=O)(=O)c1ccc(-c2cnc(C3CC3)o2)cc1 | 43.1% (inactive)
12 | CCCCCCNC(=O)Oc1ccc(/C(=C(\C)c2ccc(Cl)cc2)c2ccc(OCCN(C)C)cc2)cc1 | 60.5% (inactive)
13 | C=C(C)[C@@H]1CC[C@]2(COS(C)(=O)=O)CC[C@]3(C)[C@H](CC[C@@H]4[C@@]5(C)CCCNC(C)(C)[C@@H]5CC[C@]43C)[C@@H]12 | 89.2% (inactive)
14 | O=C(NNc1nc2cc(F)ccc2n2cncc12)c1cnccn1 | 20.3% (inactive)
15 | CN1CCN(c2ccc3c(C(N)=O)c(NC(=O)c4ccc(C(C)(C)C)cc4)sc3c2)CC1 | 85.2% (inactive)
16 | NC(=O)C(=Cc1ccc(Cl)cc1)C(N)=O | 59.8% (inactive)
17 | CCN1C(=O)N(CC)C2SC(N/N=C/C=C/c3ccccc3OC)=NC21 (configuration not stated) | 46.8% (inactive)
18 | CC(=O)C1=NN(c2ccc(Cl)cc2)C(=O)CN1C | 95.7% (inactive)
19 | CCOC(=O)c1c(NCC(=O)Nc2ccc(Br)cc2)sc2c1CCCC2 | 76% (inactive)
20 | CN1CCN(c2ccc3c(c2)nc(NNC(=O)c2ccncn2)c2cccn23)CC1 | 22.4% (inactive)
21 | CCOc1c(C#N)c(Nc2ccc(S(N)(=O)=O)cc2)c(C#N)c2nnc(C)n12 | 90.5% (inactive)
22 | O=c1[nH]c(CNc2ccc(NCc3c(-c4ccccc4)no[n+]3[O-])cc2)nc2c1cnn2-c1ccccc1 | 51.3% (inactive)
23 | C#CCOc1ccc(C(Nc2ccc(Cl)cc2)c2nnnn2C2CCCCC2)cc1 (configuration not stated) | 53.9% (inactive)

Row | SMILES | growth
24 | COc1cc(/C=N/Nc2ccnc3cc(Cl)ccc23)cc(OC)c1O | -71.8% (active)
25 | COc1cc(C(=O)C[n+]2ccc3ccccc3c2)cc(OC)c1OC | 98.6% (inactive)
26 | Cc1ccc(NC(=O)c2ccc(CN3CCN(C)CC3)c(I)c2)cc1Oc1ccc(-c2[nH]nc3ncnc(N)c23)cc1 | 100% (inactive)
27 | COc1ccc(Cn2cc3c(c2-c2ccccc2)CCCc2cnoc2-3)cc1 | 69.2% (inactive)
28 | N#Cc1c(NC(=O)c2ccc(F)c(Cl)c2)sc2c1CCC(=O)C2 | 13.1% (inactive)
29 | c1ccc(-c2c(-c3ccccc3)[n+](Cc3ccc4ccccc4c3)c(-c3ccccc3)n2Cc2ccc3ccccc3c2)cc1 | -90.1% (active)
30 | CCOC(=O)C1=C(C)N=C2Sc3ccccc3N2C1c1ccccc1 (configuration not stated) | 67.6% (inactive)
31 | CCn1c2ccc(/C=N/NS(=O)(=O)CCN(C)C)cc2c2cc(/C=N/NS(=O)(=O)CCN(C)C)ccc21 | 110% (inactive)
32 | Cn1cc2c(c1)-c1c(sc3nc(-c4ccc(NC(=O)Nc5cc(C(C)(C)C)on5)cc4)cn13)CC2 | 60.2% (inactive)
33 | CCOC(=O)c1c(NC(=O)c2ccc(C(C)(C)C)cc2)sc2cc(OCCN3CCCCC3)ccc12 | 87.5% (inactive)
34 | COc1ccccc1/C=C/C=N/NC1=NC2C(S1)N(C)C(=O)N2c1ccccc1 (configuration not stated) | 39.4% (inactive)
35 | CC1(C)CC[C@]2(C(=O)O)CC[C@]3(C)C(=CCC4[C@@]5(C)C[C@@H](O)[C@@H]6OC(c7cccc([N+](=O)[O-])c7)OC[C@@]6(C)C5CC[C@]43C)C2C1 (some centres not stated) | 57.6% (inactive)
36 | CN(C)c1ncc(/C=C2\SC(=S)N(Cc3ccccc3Cl)C2=O)s1 | 81.7% (inactive)
37 | O=C(/C=C1\C=CN(CCCCO)c2ccccc21)n1ccc2ccccc21 | 89.6% (inactive)
38 | C#C[C@]1(O)CC[C@H]2[C@@H]3CC=C4c5sc(Nc6nc(C)cc(OC)n6)nc5CC[C@]4(C)[C@H]3CC[C@@]21C | 41.8% (inactive)
39 | Oc1ccccc1/C=N/Nc1nc(N/N=C/c2ccccc2O)nc(N2CCOCC2)n1 | 22.2% (inactive)
40 | IP(CCCSc1n(Cc2ccc3ccccc3c2)c(-c2ccccc2)c(-c2ccccc2)[n+]1Cc1ccc2ccccc2c1)(c1ccccc1)(c1ccccc1)c1ccccc1 | 32% (inactive)
41 | Cn1cc(-c2nnc(N)nc2-c2cn(C)c3ccc(F)cc23)c2cc(F)ccc21 | 101% (inactive)
42 | N/C(=N\OC(=O)CSc1nc2ccccc2s1)c1ccc(Cl)cc1 | 86.6% (inactive)
